L3MBTL1 inh – blocks human L3MBTL1; Q9Y468; AlphaScreen L3MBTL1–H3K9me1 peptide binding; Potency, µM (titrated, usually from 57.1 µM), inactives show top-dose activity, negative = inhibition, hits mostly inhibitors; actives 0.66% (n = 230,000); AID 485360; further: on the % scale 0 is the no-effect control and ±100 the full control effect; nearly all actives have a fitted effect of over 60% in size
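AlphaScreen proximity signal between nickel-chelate acceptor and streptavidin donor beads (final 10 ug/mL) reports binding of 50 nM L3MBTL1 to 75 nM biotin-H3 K9me1 peptide; complex incubated with compounds 30 min at room temperature; cefsulodin titration as control.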
BAZ2B block – BAZ2B (human) inhibition; AlphaScreen BAZ2B-H3K14Ac peptide displacement; actives 4.4% (n = 360,000); Q9UIF8; Potency, µM (doses to about 114 µM), inactives show top-dose activity change, negative = inhibition, usual class: inhibitors; further: on the % scale 0 is the no-effect control and ±100 the full control effect; nearly all actives have a fitted effect of over 60% in size
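AlphaScreen displacement of biotin-H3(5-23)K14Ac peptide (50 nM final) from BAZ2B (50 nM final) in PBS pH 7.4, 0.01% Tween-20; complex preformed 30 min RT, then compounds (top 110 uM) 30 min RT, beads 20 min dark.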
G9a block – G9a (human) methyltransferase inhibition. G9a H3K9 monomethylation, AlphaScreen, 2 h. Potency, µM (series often up to 102 µM), inactives show at the highest dose activity, negative = inhibition, most hits filed as inhibitors. actives 8.8% (n = 350,000); further: on the % scale 0 is the no-effect control and ±100 the full control effect; nearly all actives have a fitted effect of over 75% in size
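Compounds were preincubated with 20 nM G9a for 15 min, after which biotinylated H3K9 peptide (500 nM) and SAM (20 uM) started a 2 h room-temperature reaction. Monomethylated product was quantified by antibody-based AlphaScreen chemiluminescence.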
JMJD2A Tudor – JMJD2A Tudor domain (human) inhibition. AlphaScreen JMJD2A-Tudor / H3K4me3 peptide binding. O75164. actives 4.4% (n = 390,000). Potency, µM (titrated, usually from 114 µM), for the others: at the highest dose activity change, negative = inhibition, actives largely listed as inhibitors; further: on the % scale 0 is the no-effect control and ±100 the full control effect; nearly all actives have a fitted effect of over 50% in size
HP1b binding inh – inhibitors of HP1-beta chromodomain binding to methylated histone tails; P83916; AlphaScreen HP1-beta / biotin-H3K9me3 peptide binding; Potency, µM (doses to about 114 µM), inactives show top-dose activity change, negative = inhibition, hits mostly inhibitors; actives 0.56% (n = 390,000); AID 540317; further: nearly all actives have a fitted effect of over 70% in size
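HP1-beta protein (50 nM final) preincubated 30 min at room temperature with biotinylated H3(1-18)K9me3 peptide (50 nM) in PBS pH 7.4, 0.01% Tween-20, then compound added for 30 min. AlphaScreen streptavidin donor/nickel chelate acceptor beads (10 ug/mL final), 30 min dark, luminescence read.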
Sfp inh – inhibitors of Bacillus subtilis Sfp phosphopantetheinyl transferase; Q9F4F7; Biochemical Sfp PPTase activity, qHTS; Potency, µM, without a hit: largest response in the series, negative = inhibition, actives largely listed as inhibitors; actives 3.5% (n = 310,000); AID 1490;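 further: the enzyme is Sfp with the accession as filed and its product quenches rhodamine fluorescence; 0% = enzyme reaction without inhibitor and -100% = no enzyme wells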
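With Hepes-Na pH 7.6 buffer containing 10 mM MgCl2, Sfp (15 nM) modified BHQ-2-YbbR (12.5 uM) using rhodamine-CoA (5 uM). Two reads 30 minutes apart at 525/598 nm yielded each well's rate.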
Starred values were filed as active, the others as inactive; ? = inconclusive; · = not tested or not shown; [ ] = remark or other dose. In the library only some 12% were active in any assay of this set; here they are far more common. The call rests on the fitted dose curve; in most records, active means well fitted curve in the direction sought with a large enough effect; inconclusive means small, poorly fitted or top-dose-only effect, or another doubt; inactive means no such curve, though single readings can be large; an effect the other way counts as inactive or inconclusive. Potency means the concentration at half of the fitted maximal effect.

SMILES | L3MBTL1 inh | BAZ2B block | G9a block | JMJD2A Tudor | HP1b binding inh | Sfp inh
CC(=O)NC[C@@H]1CN(c2ccc(N3CCOCC3)c(F)c2)C(=O)O1 | · | · | 22%[59 µM] | · | · | 11%
CCOC(=O)CC(=O)CSc1nccc(-c2cccnc2)n1 | · | -17% | · | -11% | 22% | 56µM*
O=C(O)C1CC(=O)N(c2ccc(F)cc2)C1 (stereo unspecified) | · | -1% | -10%[12.7 µM] | 50µM* | ? | 17%
COc1cccc2sc(NNC(=O)COc3ccccc3)nc12 | ? | -9% | ? | -19% | 34% | ?
Cc1cccc2cc(C(c3nnnn3C3CCCC3)N3CCOCC3)c(=O)[nH]c12 (stereo unspecified) | -4% | 4% | -32% | -3% | 28% | -1%
Cc1ccc(C)n1-c1nnc(N2CCCC(C(=O)Nc3ccc(C(C)C)cc3)C2)s1 (stereo unspecified) | · | -6% | 7%[59 µM] | -16% | 2% | ·
Clc1ccc(CNCCCSc2ncccn2)cc1Cl | 7% | -14%[57.1 µM] | 40µM* | -15% | 13% | 4%
CCCCC#CC1C=CC(Oc2cc(OC)c(OC)c(OC)c2)C(CO)O1 (stereo unspecified) | · | · | · | · | · | 0%
CCC(=O)Nc1ccc(C(=O)NNC(=O)c2cccs2)cc1 | 0% | 0% | 0.2µM* | -13% | 19% | 4%
CCCNS(=O)(=O)c1ccc(OCC(=O)Nc2ccc3c(c2)OCCO3)c(C)c1 | -11% | 0% | -8%[0.501 µM] | -12% | 4% | ·
COc1ccc(N2CCN(C(=O)CCNS(=O)(=O)c3cccs3)CC2)cc1 | · | -33% | 25µM* | -11% | 16% | 12%
Cc1[nH]cnc1CSCc1ccc(Cl)cc1 | -9% | ? | 25µM* | -20% | 32% | 0%
O=S(=O)(c1ccc(Cl)cc1)c1nc(-c2cccs2)oc1N1CCCCC1 | · | 14µM* | 14µM* | ? | ? | ·
Cc1cnc(NC(=O)Cc2ccc(Br)cc2)s1 | 3% | -4% | 28% | -10% | 18% | 11%
CCC1CCCCN1C(=O)CSc1nc(N)c(NC(=O)c2ccc(OC)c(OC)c2)c(=O)[nH]1 (stereo unspecified) | -1% | 11% | 50µM* | -14% | 31% | 4%
Cc1cc(C)nc(SCC(=O)O)n1 | 1% | -107% | -14% | -14% | 37% | 19%
COc1ccc2c(/C=N/Nc3ccc(C(=O)O)cc3)c[nH]c2c1 | · | ? | ? | ? | 9% | -26%
COc1cccc(C2C3=C(N=c4s/c(=C\c5ccc(OCC(=O)O)cc5)c(=O)n42)c2ccccc2CC3)c1 (stereo unspecified) | -1% | 50µM* | 20µM* | 45µM* | -11% | 56µM*
CC(C)C[C@H]1CN=C(Nc2ccccc2)N1CC1CCC(C(C)(C)C)CC1 (stereo partly specified) | 11% | 0% | -3%[2.33 µM] | -12% | 18% | ·
COc1ccc([N+](=O)[O-])c(S(=O)(=O)c2ccccc2)n1 | 0% | -18% | 11µM* | -26% | 40% | ?
Cc1cc(C(F)(F)F)n(-c2nc(C(=O)O)cs2)n1 | · | -17% | -3% | -4% | 2% | 14%
Cc1cccc(C(=O)Oc2csc(=S)n2C(=O)c2cccc(C)c2)c1 | -7% | ? | 1.6µM* | ? | -30% | 45µM*
CC1=NN(C(N)=S)C(=O)C1N=Nc1ccc(Cl)cc1Cl (stereo unspecified) | 24% | ? | · | 50µM* | -22% | 10%
C[C@@H]1CC(=O)[C@H]2CC(CO)=CCC[C@@H]2[C@@]1(C)CC/C(=C/CO)CO | 2% | -2% | -10%[12.7 µM] | -21% | 20% | ·
CC(=O)Nc1c([N+](=O)[O-])cc2[nH]c(=O)[nH]c2c1[N+](=O)[O-] | -7% | -20% | 32µM* | -12%[11.4 µM] | -2% | 20µM*
SMILES | L3MBTL1 inh | BAZ2B block | G9a block | JMJD2A Tudor | HP1b binding inh | Sfp inh
Cc1ccc(S(=O)(=O)/C(C#N)=C/c2c(N3CCN(Cc4ccccc4)CC3)nc3ccccn3c2=O)cc1 | · | ? | -9%[0.0925 µM] | -28% | 4% | -2%
CCN(c1ccccc1)S(=O)(=O)c1ccc(Cl)c(C(=O)NC2CCN(Cc3ccccc3)CC2)c1 | · | · | · | -28% | 1% | ·
COc1ccc(Nc2ncnc3c2cnn3Cc2ccccc2)cc1 | 5% | 79µM* | 50µM* | 89µM* | 2% | -3%
C#CCOCCOCCOCCNc1nc(N2CCN(C(=O)[C@H]([C@@H](C)CC)n3cc([C@@H](N)CC(C)C)nn3)CC2)nc(N2CCN(C(=O)[C@H](CCCCN)n3cc([C@@H](N)C(C)CC)nn3)CC2)n1 (stereo partly specified) | -12% | 79µM* | -11%[12.7 µM] | 79µM* | 7% | 10%
COc1cc(OC)cc(C(=O)NC(=S)NCc2ccco2)c1 | 5% | -7% | 45µM* | -34% | 0% | -13%
COC(=O)N/N=C/c1ccc(-c2cccc(Cl)c2)o1 | -1% | ? | ? | -24% | 15% | -24%
COc1ccc(C2(c3ccc(OC)cc3)NC(=O)N(CC(=O)Nc3ccccc3C(F)(F)F)C2=O)cc1 | · | -4% | 79µM* | -27% | 3% | 14%
O=C(CSc1nc2sc3c(c2c(=O)n1-c1ccccc1)CCCC3)NCc1ccco1 | ? | 8% | -15% | -7% | 24% | -16%
CC1=CC(C)C2COC(c3ccc[n+](C)c3)C1C2C (stereo unspecified) | 15% | -34% | 7.1µM* | 1% | -2% | 8%
O=C(OCC(=O)N1c2ccccc2Sc2ccccc21)C1CC(=O)N(Cc2ccco2)C1 (stereo unspecified) | -6% | ? | 50µM* | ? | -13% | -24%
CCN(CC)C(=O)c1sc2nc(-c3ccncc3)[nH]c(=O)c2c1C | 12% | -2% | 26%[59 µM] | -5% | 38% | 10%
CCCN1C(C(=O)c2ccccc2)=C(OC(=O)COc2ccccc2)c2ccccc2S1(=O)=O | · | -26% | 8.9µM* | ? | -13% | ·
CCOC(=O)c1cn2nc(-c3ccc(OCC)cc3)cc2nc1C1CCN(C(=O)OC(C)(C)C)CC1 | · | 5% | 17% | 30% | 82% | 12%
NS(=O)(=O)c1ccc(NC(=O)COC(=O)c2cc3ccccc3cc2O)cc1 | 1% | -13% | -46%[59 µM] | -24% | 37% | 3%
Cc1ccc(CCC(=O)Nc2ccc(C#N)cc2)o1 | · | -38% | 40µM* | -3% | 33% | -2%
O=C(NCc1ccco1)c1ccc(N2CCOCC2)c([N+](=O)[O-])c1 | 0% | -24% | ? | -24% | -4% | 13%
CCn1c(-c2ccccc2SC)n[nH]c1=S | 0% | -15% | 14µM* | ? | 7% | 8%
Cn1c(-c2cccc(Br)c2)cnc1NCc1ccccc1O | -16% | 50µM* | · | 20µM* | ? | -13%
CCn1c(SCC(=O)Nc2ccc3c(c2)oc2ccccc23)nnc1-c1ccc(N)cc1 | · | -31% | ? | ? | -14% | 0%
